A selection: hits, their analogues and other compounds. The true share with any hit is near 2.3%.
CHO-K1 Ca PAM – counter-screen for M1 PAMs: effect in parental CHO-K1 cells | ATP EC20, Fluo-8 calcium fluorescence; 0% at ATP EC20, 100% at ATP max | 360,000 compounds, 0.02% hits | activation, % at 3 µM;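 active = activation above the run cutoff, the mean activation of all test compounds plus 3 SD, cut at about 40% in these data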;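 also: peak over basal fluorescence ratio in a 140 s read after ATP addition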
CHRM1 antagonist – human CHRM1 antagonism; CHO-K1 hM1, Fluo-8 calcium fluorescence, ACh EC80 antagonist; inhibition, % at 3 µM; 360,000 compounds, 1.3% hits; AID 588852;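 active = percent inhibition above its own plate's cutoff, namely the mean of that plate's compound wells plus 3 SD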;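 also: peak over basal fluorescence ratio during 140 s after agonist addition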
Target sequence (P11229 whole entry, looked up): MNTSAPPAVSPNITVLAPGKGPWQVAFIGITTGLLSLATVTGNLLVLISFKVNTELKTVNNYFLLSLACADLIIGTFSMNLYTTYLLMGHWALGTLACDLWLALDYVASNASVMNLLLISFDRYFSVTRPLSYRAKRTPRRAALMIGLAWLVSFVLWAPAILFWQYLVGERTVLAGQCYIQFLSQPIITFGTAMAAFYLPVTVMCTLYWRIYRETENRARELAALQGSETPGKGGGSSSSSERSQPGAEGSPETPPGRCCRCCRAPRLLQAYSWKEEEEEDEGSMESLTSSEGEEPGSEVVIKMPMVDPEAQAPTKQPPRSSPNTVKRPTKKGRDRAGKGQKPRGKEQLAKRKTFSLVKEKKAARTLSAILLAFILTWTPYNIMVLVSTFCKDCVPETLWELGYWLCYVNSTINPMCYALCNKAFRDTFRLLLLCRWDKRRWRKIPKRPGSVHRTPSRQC
CHO-K1 Ca antag – nonselective inhibitor or artifact in parental CHO-K1 cells. ATP-induced calcium, Fluo-8 fluorescence. inhibition, % at 3 µM. 360,000 compounds, 0.6% hits;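 active = inhibition above a per-plate cutoff, the plate's mean sample inhibition plus 3 SD, cut at about 24% in these data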
M1 ag – human M1 muscarinic receptor agonism | P11229 | CHO-K1 hM1, Fluo-8 calcium fluorescence, agonist mode; 0% DMSO, 100% acetylcholine EC100 | activation, % at 3 µM | 360,000 compounds, 0.33% hits;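 active = activation above the run's mean compound activation plus 3 SD, cut at about 16% in these data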;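 also: peak over basal fluorescence ratio within a 140 s kinetic read after compound addition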
M1 PAM – positive allosteric modulators of human M1 muscarinic receptor. CHO-K1 hM1, Fluo-8 calcium fluorescence, ACh EC20; 0% = ACh EC20, 100% = maximal ACh. 360,000 compounds, 0.088% hits. activation, % at 3 µM. AID 588819; in the data active = activation above about 19%, passing the limit was not always enough
CHO-K1 Ca ag – M1 agonist counterscreen hit in parental CHO-K1 cells; Fluo-8 calcium fluorescence; scaled to maximal ATP response, vehicle zero; activation, % at 3 µM; 360,000 compounds, 0.48% hits; in the data active = activation above about 15%;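 also: untransfected CHO-K1 host cells lacking M1 receptor as counterscreen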
Each line names hits and unclear results; the compound was inactive in the other large screens.

CCN(CC)CCNC(=O)c1ccc(NC(=O)COc2ccc3c(c2)CCC3)cc1	CHRM1 antagonist 45
CCN1CCN(C2=C(Cl)C(=O)N(Cc3ccccc3)C2=O)CC1	CHRM1 antagonist 77.7
Cc1cc(=O)[nH]c(=S)n1-c1ccccc1	none
O=C1CC(c2cccs2)CC2=C1C(c1ccccc1)n1ncnc1N2 (stereo not given)	none
COc1ccc(-c2nnc(SCC(=O)Nc3c(Cl)cc(Cl)cc3C(=O)O)o2)cc1	none
CCNc1nc(NC(C)C)nc(NC(C)(C)C)n1	CHRM1 antagonist 33.2
O=C(CN1C2CCCC1CC(NC(=O)C1CCCCC1)C2)Nc1ccccc1 (stereo not given)	none
COC(=O)C(/C=N/OCc1ccc([N+](=O)[O-])cc1)NC(=O)c1cccc(Cl)c1 (stereo not given)	M1 ag 24.7
OC(COCC1CC=CCC1)Cn1cnc2ccccc21 (stereo not given)	M1 PAM 24
Cc1occc1C(=O)N1CCCC(Nc2ccc(F)c(F)c2)C1 (stereo not given)	CHO-K1 Ca ag 16.0
Cc1ccc(NC(=O)Cn2nnc(C(=O)NCc3ccc(Cl)cc3)c2N)cc1F	none
NC(=O)CCN1CCN(C(=O)c2ccc3nc(Cc4cccc(Cl)c4)oc3c2)CC1	none
CN1/C(=C\C=C2/SC(=S)NC2=O)C(C)(C)c2ccccc21	CHRM1 antagonist 61.9, CHO-K1 Ca antag 59.1, M1 ag 57.4, CHO-K1 Ca ag 71.9
N/C(=N\OC(=O)CSc1ccccc1)c1ccccn1	M1 PAM 27.9
C/C(=N/NC(=O)CNc1ccc(C)cc1)c1ccc(Br)s1	CHO-K1 Ca ag 21.4
O=C1c2cccc3cccc(c23)C(=O)N1CC1CCN(CC(O)COc2ccc3ccccc3c2)CC1 (stereo not given)	CHRM1 antagonist 47.5
O=CNc1cc(-c2ccccc2)cn2c(-c3ccc(F)c(Cl)c3)cnc12	none
CCc1sc(C(=O)Nc2ncccc2O)cc1C	M1 PAM 25
CN(Cc1ccccc1)S(=O)(=O)c1ccc2c(c1)n(C)c(=O)c(=O)n2C	none
CCn1c(SCC(=O)Nc2ccccc2)nnc1-c1cccs1	none
Cc1ccccc1NC(=O)C1CCCN(S(=O)(=O)c2ccc3c(c2)C(C)(C)C(=O)N3C)C1 (stereo not given)	CHO-K1 Ca antag 29.7
O=C(CCNC(=O)c1ccco1)Nc1ccc(Cl)c(C(F)(F)F)c1	none
CC(C)CCNC(=O)Nc1ccc2c(c1)N(C)C(=O)CS2	CHRM1 antagonist 32.9
O=C(Nc1ccc(S(=O)(=O)Nc2ncccn2)cc1)c1cccc(S(=O)(=O)N2CCOCC2)c1	none
CCNC(=O)c1cc(Br)ccc1Cl	CHO-K1 Ca antag 24
CC1CC(C)CN(C(=O)/C(=C\c2ccccc2)c2ccccc2)C1 (stereo not given)	none
CCc1ccc(O)c(N=Cc2cccc(C)c2O)c1	none
CS(=O)(=O)N(CC(=O)Nc1ccc(S(=O)(=O)N2CCCC2)cc1)c1ccccc1	none
CCOC(=O)c1[nH]c(C)c(CN(C(C)=O)c2ccc(OCC)cc2)c1C	CHRM1 antagonist 25.6
COc1ccc(NC(=O)c2ccccc2)c([N+](=O)[O-])c1	none
Cc1nc2ccc(S(=O)(=O)Nc3cccc(-c4nc5cccnc5s4)c3C)cc2s1	CHRM1 antagonist 39
CCOC(=O)C1(Cc2ccc(Cl)cc2)CCN(C(C)Cc2ccc(O)c(OC)c2)CC1 (stereo not given)	CHRM1 antagonist 39
CCOc1ccc(NS(=O)(=O)c2ccc(C(=O)N3CCCC(C)C3)cc2)cc1 (stereo not given)	CHRM1 antagonist 28, M1 ag 39, CHO-K1 Ca ag 31
C=CCn1c2ccccc2c2nnc(SCCN3CCCCC3)nc21	CHRM1 antagonist 53.3
CCOC(=O)C1CCCN(C(=S)Nc2cccc(Cl)c2)C1 (stereo not given)	CHRM1 antagonist 62, M1 ag 74
COc1ccc(-c2csc(NC(=O)CCN3C(=O)C4CC=CCC4C3=O)n2)cc1OC (stereo not given)	none
COC(=O)C1(c2ccccc2)NC(c2cccs2)C2C(=O)N(c3ccccc3)C(=O)C21 (stereo not given)	M1 ag 41
CCCCc1ccc(NC(=O)CSc2nc(=O)n(CCN(C)C)c3c2CCC3)cc1	none
Cc1cc(S(=O)(=O)NC2CCN(Cc3ccccc3)CC2)c(C)cc1Cl	CHRM1 antagonist 52.5
O=C(Nc1ccccc1)Nc1ccc(Br)cc1F	CHRM1 antagonist 45.6
CCOC(=O)C1CCCN(C(=O)c2ccc(-c3ccccc3)cc2)CC1 (stereo not given)	none

Source: PubChem BioAssay
